From PubChem BioAssay (EPA / NIEHS) come the findings set out here.

Values joined by “and” are separate entries in the source; they are usually repeats but may differ in a detail not shown here. Equal values may be shown once. More than one record can exist for a structure, and the calls need not agree. Active and inactive are the calls of the source. The calls were made as follows: active = hit-call score of the fitted dose curve at least 0.9, where 1 is the maximum; inactive = score below 0.9.

Read-out in test [1]: Tissue Factor, F3 (gene 2152)
Put plainly: BSK_CASM3C_TissueFactor: BioMAP Diversity Plus: CASM3C Assay for Tissue Factor Biomarker Activity (AID 2283052).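 Also: cell surface tissue factor protein level read by ELISA.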 Particulars: primary human coronary artery smooth muscle cells; actives raise or lower the signal.

Read-out in test [2]: Interferon-gamma inducible Protein 10 (IP10), CXCL10 (gene 3627)
Put plainly: BSK_hDFCGF_IP10: BioMAP Diversity Plus: hDFCGF Assay for Interferon-gamma inducible Protein 10 (IP10) Biomarker Activity (AID 2283053). The following applies: primary human foreskin fibroblasts; actives raise or lower the signal. The method, boiled down:
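Cells: human dermal foreskin fibroblasts. Exposure: 24 h post-dosing. Detection: IP-10 ELISA, with values expressed against DMSO controls and fitted in both directions.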

Read-out in test [3]: Urokinase-type plasminogen activator receptor (uPAR), PLAUR (gene 5329)
Put plainly: BSK_CASM3C_uPAR: BioMAP Diversity Plus: CASM3C Assay for Urokinase-type plasminogen activator receptor (uPAR) Biomarker Activity (AID 2283054).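 Also: cell-surface uPAR protein level quantified by ELISA.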 The following applies: primary human coronary artery smooth muscle cells; actives raise or lower the signal.

Read-out in test [4]: Vascular cell adhesion molecule 1 (VCAM1), VCAM1 (gene 7412)
The test can be described thus: BSK_CASM3C_VCAM1: BioMAP Diversity Plus: CASM3C Assay for Vascular cell adhesion molecule 1 (VCAM1) Biomarker Activity (AID 2283055).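 Also: VCAM-1 protein level quantified by ELISA on the cells.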 Particulars: primary human coronary artery smooth muscle cells; actives raise or lower the signal.

Read-out in test [5]: Collagen III, COL3A1 (gene 1281)
The test can be described thus: BSK_hDFCGF_CollagenIII: BioMAP Diversity Plus: hDFCGF Assay for Collagen III Biomarker Activity (AID 2283056). Particulars: primary human foreskin fibroblasts; actives raise or lower the signal. The method, boiled down: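 ELISA read-out of collagen III from human skin fibroblast cultures sampled 24 h post-dosing. Values were derived by bidirectional fitting relative to the DMSO vehicle control.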

Read-out in test [6]: Epidermal growth factor receptor (EGFR), EGFR (gene 1956)
Put plainly: BSK_hDFCGF_EGFR: BioMAP Diversity Plus: hDFCGF Assay for Epidermal growth factor receptor (EGFR) Biomarker Activity (AID 2283057). Particulars: primary human foreskin fibroblasts; actives raise or lower the signal. Put shortly: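 Dosing human primary skin fibroblasts, then measuring surface EGFR by ELISA at 24 h, gives the endpoint; gains and losses relative to DMSO were fitted in both directions.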

Read-out in test [7]: Interleukin-8 (IL8), CXCL8 (gene 3576)
Put plainly: BSK_hDFCGF_IL8: BioMAP Diversity Plus: hDFCGF Assay for Interleukin-8 (IL8) Biomarker Activity (AID 2283058). Particulars: primary human foreskin fibroblasts; actives raise or lower the signal. The method, boiled down:
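Cells used are human skin primary fibroblasts. Chemical is added, cultures run 24 h, then IL-8 is quantified by ELISA, and gain or loss versus DMSO control is fitted in both directions.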

A short description of test [8]: BSK_hDFCGF_Proliferation: Cell Proliferation Assessment in the BioMAP Diversity Plus: hDFCGF Assay (AID 2283059).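 Also: curves fitted for both rise and fall of signal versus DMSO baseline.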 Particulars: primary human foreskin fibroblasts. The method, boiled down:
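Sub-confluent human foreskin fibroblast cultures receive test chemical […]. Relative cell number is quantified by sulforhodamine B staining (0.1%, after 10% TCA fixation) at 560 nm, with bidirectional fitting referenced to DMSO.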

Read-out in test [9]: Macrophage colony-stimulating factor (MCSF), CSF1 (gene 1435)
Put plainly: BSK_hDFCGF_MCSF: BioMAP Diversity Plus: hDFCGF Assay for Macrophage colony-stimulating factor (MCSF) Biomarker Activity (AID 2283060). Particulars: primary human foreskin fibroblasts; actives raise or lower the signal. The method, boiled down: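 Primary human foreskin fibroblasts dosed with chemical; 24 h later, M-CSF quantified by ELISA; curves fitted in both directions vs DMSO negative control.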

Test [10] in a line: BSK_hDFCGF_SRB: Viability Assessment in the BioMAP Diversity Plus: hDFCGF Assay (AID 2283061).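 Also: cells exposed to compound for 24 h before the read.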 The following applies: primary human foreskin fibroblasts. Put shortly:
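Readout is SRB absorbance at 560 nm, reflecting total protein in parallel cultures of human foreskin fibroblasts harvested 24 h after chemical dosing. Activity was fitted bidirectionally relative to DMSO.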

Read-out in test [11]: TIMP metallopeptidase inhibitor 1 (TIMP1), TIMP1 (gene 7076)
The test can be described thus: BSK_hDFCGF_TIMP1: BioMAP Diversity Plus: hDFCGF Assay for TIMP metallopeptidase inhibitor 1 (TIMP1) Biomarker Activity (AID 2283062). The following applies: primary human foreskin fibroblasts; actives raise or lower the signal. The method, boiled down:
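Human skin fibroblasts (primary), hDFCGF system; compound exposure 24 h; TIMP-1 by ELISA; bidirectional fit vs DMSO negative control; overt cytotoxicity by SRB in parallel wells.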

Read-out in test [12]: Monokine induced gamma interferon (MIG), CXCL9 (gene 4283)
Put plainly: BSK_hDFCGF_MIG: BioMAP Diversity Plus: hDFCGF Assay for Monokine induced gamma interferon (MIG) Biomarker Activity (AID 2283063). Particulars: primary human foreskin fibroblasts; actives raise or lower the signal. The method, boiled down: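 Chemicals were added to primary human foreskin fibroblast cultures, which were sampled 24 h later. MIG levels were then quantified by ELISA and responses fitted in both directions relative to DMSO.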

Read-out in test [13]: Matrix Metallopeptidase 1 (MMP1), MMP1 (gene 4312)
Put plainly: BSK_hDFCGF_MMP1: BioMAP Diversity Plus: hDFCGF Assay for Matrix Metallopeptidase 1 (MMP1) Biomarker Activity (AID 2283064). The following applies: primary human foreskin fibroblasts; actives raise or lower the signal. The method, boiled down: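 ELISA read-out of MMP1 from human foreskin fibroblasts (primary skin cells), 24 h post-dose. Gain or loss of signal was fitted bidirectionally versus DMSO negative control; cytotoxicity was checked by SRB in parallel cultures.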

Read-out in test [14]: Vascular cell adhesion molecule 1 (VCAM1), VCAM1 (gene 7412)
The test can be described thus: BSK_hDFCGF_VCAM1: BioMAP Diversity Plus: hDFCGF Assay for Vascular cell adhesion molecule 1 (VCAM1) Biomarker Activity (AID 2283065).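 As to AC50: VCAM-1 protein level quantified by ELISA after 24 h chemical exposure.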 Particulars: primary human foreskin fibroblasts; actives raise or lower the signal. The method, boiled down: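 Human foreskin fibroblast primary cells, chemical exposure 24 h; VCAM-1 by ELISA; bidirectional fit, DMSO = negative control/baseline.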

Read-out in test [15]: Plasminogen activator inhibitor-1 (PAI1), SERPINE1 (gene 5054)
The test can be described thus: BSK_hDFCGF_PAI1: BioMAP Diversity Plus: hDFCGF Assay for Plasminogen activator inhibitor-1 (PAI1) Biomarker Activity (AID 2283066). The following applies: primary human foreskin fibroblasts; actives raise or lower the signal. Put shortly: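 Fibroblasts from human foreskin were treated with test chemical. After 24 h, PAI-1 was measured by ELISA. Activity was fitted in both directions relative to DMSO.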

Read-out in test [16]: Intercellular Adhesion Molecule 1 (ICAM1), ICAM1 (gene 3383)
The test can be described thus: BSK_KF3CT_ICAM1: BioMAP Diversity Plus: KF3CT Assay for Intercellular Adhesion Molecule 1 (ICAM1) Biomarker Activity (AID 2283067). The following applies: primary human keratinocytes with fibroblasts; actives raise or lower the signal. The method, boiled down:
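ICAM-1 levels are measured by ELISA 24 h after dosing a primary human co-culture of keratinocytes and foreskin fibroblasts. Activity in either direction is fitted relative to DMSO vehicle.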

Read-out in test [17]: Interferon-gamma inducible Protein 10 (IP10), CXCL10 (gene 3627)
The test can be described thus: BSK_KF3CT_IP10: BioMAP Diversity Plus: KF3CT Assay for Interferon-gamma inducible Protein 10 (IP10) Biomarker Activity (AID 2283068). The following applies: primary human keratinocytes with fibroblasts; actives raise or lower the signal. The method, boiled down:
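ELISA read-out of IP-10 after 24 h chemical dosing of human skin primary co-culture (keratinocytes, foreskin fibroblasts). Gain or loss of signal relative to DMSO, bidirectional curve fit.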

A short description of test [18]: BSK_KF3CT_SRB: Viability Assessment in the BioMAP Diversity Plus: KF3CT Assay (AID 2283069).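 Also: total protein by sulforhodamine B staining as a cytotoxicity measure; read 24 h after compound addition; fitted for both signal gain and loss against DMSO baseline.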 The following applies: primary human keratinocytes with fibroblasts. Put shortly:
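SRB read-out at 560 nm (0.1% stain, TCA-fixed cells) gauges overt cytotoxicity in a human skin keratinocyte–fibroblast co-culture 24 h post-dosing. Signal change was fitted bidirectionally relative to DMSO control.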

Read-out in test [19]: Interleukin-1 alpha (IL1a), IL1A (gene 3552)
Put plainly: BSK_KF3CT_IL1a: BioMAP Diversity Plus: KF3CT Assay for Interleukin-1 alpha (IL1a) Biomarker Activity (AID 2283070). The following applies: primary human keratinocytes with fibroblasts; actives raise or lower the signal. Put shortly: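 Primary skin co-culture (keratinocytes, foreskin fibroblasts), 24 h exposure; ELISA for IL-1a; bidirectional curve fit vs DMSO.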

`CC1(C)C(C=C(Cl)Cl)C1C(=O)OC(C#N)c1ccc(F)c(Oc2ccccc2)c1` (stereo not given): the outcome in test [1], in test [2], in test [3], in [4], in [7] and in [9] was inactive. The result in [11], in test [12], in [13], in [14], in test [15] and in test [16] was inactive. Also, the result in test [17], in test [18] and in test [19] was inactive. Further, the AC50 (commonly the midpoint of the concentration-response curve, whichever way the signal moves) was 0.189 µM (active) in [5], 3.84 µM (active) in [6], 13.2 µM (active) in test [8] and 31.1 µM (active) in test [10].

In the case of `COc1nn(CSP(=S)(OC)OC)c(=O)s1`, the outcome in [1], in test [3], in test [4], in test [5], in test [6] and in test [7] was inactive. Moreover, the outcome in [8], in test [9], in test [10], in test [11], in test [12] and in test [13] was inactive. For the same compound, the outcome in test [14], in [15], in test [16], in [17], in [18] and in [19] was inactive. The AC50 in test [2] is 20 µM (active).

With `COC(=O)c1ccccc1S(=O)(=O)NC(=O)N(C)c1nc(C)nc(OC)n1`, the outcome in test [1], in test [3], in [4], in [5], in [6] and in [7] was inactive. Further, the outcome in [8], in test [9], in test [10], in [11], in test [12] and in test [13] was inactive. Besides, the result in [14], in test [15], in test [16], in test [17], in [18] and in test [19] was inactive. Besides, in test [2], the AC50 was 28.7 µM (active).

Turning to `CCOCN(C(=O)CCl)c1c(C)cccc1CC`, the outcome in test [1], in test [3], in [6], in test [7], in test [10] and in [11] was inactive. In addition, the result in test [16], in [18] and in test [19] was inactive. Also, the AC50 was 20 µM (active) in test [2]; 20 µM (active) in test [4]; 8.23 µM (active) in test [5]; 14.5 µM (active) in test [8]; 9.55 µM (active) in test [9]; 22.8 µM (active) in test [12]. Moreover, the AC50 in [13] was 5.13 µM (active); in test [14], 3.54 µM (active); in test [15], 21.8 µM (active); in [17], 23.6 µM (active).

With `ClC1C(Cl)C(Cl)C(Cl)C(Cl)C1Cl` (stereo not given), the result in test [1], in [2], in [3], in test [4], in test [5] and in test [6] was inactive. The outcome in test [7], in test [8], in test [9], in [10], in test [11] and in test [12] was inactive. Besides, the outcome in [13], in test [14], in test [15], in [16], in test [17] and in test [18] was inactive. In [19], the outcome was inactive. The AC50 in test [2] is 32.2 µM (active); in test [3], 29 µM (active); in test [4] it was 32.2 µM (active) and 32.4 µM (active); in [5], 20 µM (active); in test [8] it was 28.1 µM (active) and 24.6 µM (active).
